From PubChem BioAssay (NCI)
Compounds without any hit were thinned out: in the full panel of roughly 83,000, 20% have a hit.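 Interpretation: 100, growth as untreated; towards 0, rising growth inhibition; 0, no net growth; 0 to -100, cell death. Compounds scoring below 10 were considered active.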 Calls of active or inactive are those of the source.

Legend:
Assay in all cases: NCI-60 one-dose screen, 48 h (100 = growth as untreated, 0 = no growth, -100 = all killed)
Settings in all cases: 10 µM unless noted
[1] = test system: SR leukemia
[2] = test system: RPMI-8226 leukemia
[3] = test system: OVCAR-8 ovarian
[4] = test system: OVCAR-5 ovarian
[5] = test system: OVCAR-4 ovarian
[6] = test system: IGROV1 ovarian
[7] = test system: OVCAR-3 ovarian
[8] = test system: NCI/ADR-RES ovarian
[9] = test system: T-47D breast
[10] = test system: BT-549 breast
[11] = test system: MDA-MB-435 melanoma
[12] = test system: SW-620 colon
[13] = test system: MCF7 breast
[14] = test system: HCT-116 colon
[15] = test system: HCC-2998 colon
[16] = test system: KM12 colon
[17] = test system: HS 578T breast
[18] = test system: SK-OV-3 ovarian

Measured: growth

O=c1c2ccccc2nc(COc2ccccc2)n1NS(=O)(=O)c1ccc(Cl)cc1
inactive: [1] 57.6% | [2] 95.6% | [3] 92% | [4] 91.2% | [5] 95.2% | [6] 61.7% | [7] 103% | [8] 73% | [9] 74.8% | [10] 106% | [12] 64.1% | [13] 41.9% | [14] 83.6% | [15] 77.6% | [16] 55.2%
active: [11] 5.47%

Nc1ncc(-c2ccc(NS(=O)(=O)c3ccc(Cl)c(Cl)c3)cc2)[nH]1
inactive: [1] 76.6% | [2] 59.1% | [3] 92.9% | [4] 90.4% | [5] 93.9% | [6] 88.8% | [17] 79.5% | [8] 98.3% | [9] 76.7% | [10] 69.9% | [11] 96.4% | [12] 91.3% | [13] 75% | [14] 99.3% | [15] 91.2% | [16] 89.6%

Cc1ccc(-c2cc3nc(C(Cl)Cl)nc(-c4cccs4)n3n2)cc1
inactive: [1] 108% | [2] 51.9% | [3] 77.5% | [4] 72.4% | [5] 71% | [6] 61.7% | [7] 20.3% | [17] 91% | [8] 58.3% | [9] 87.8% | [10] 97.8% | [11] 77.6% | [12] 52.5% | [13] 59.8% | [14] 63.5% | [15] 54.1% | [16] 27.1%

CCCn1cnc2c(c1=N)C(c1ccc(F)cc1)c1sc3c(C)cccc3c1O2 (configuration not stated)
active: [1] 8.4% | [2] -13.5% | [7] -12.6% | [8] -11.8% | [11] -58%
inactive: [3] 40.2% | [4] 42.4% | [5] 35.8% | [6] 25.2% | [17] 13.7% | [9] 38.3% | [12] 16.4% | [13] 18.4% | [14] 16.7% | [15] 57.3% | [16] 24.9%

CS(=O)(=O)c1ccc(-c2nn(-c3ccccc3)cc2/C=N/NC(=O)c2nc(N)n[nH]2)cc1
inactive: [1] 69.7% | [2] 83.3% | [3] 101% | [4] 94.8% | [5] 103% | [6] 90.8% | [7] 97.1% | [17] 111% | [8] 98.9% | [9] 101% | [10] 103% | [11] 91.9% | [12] 88.4% | [13] 88.3% | [14] 94.8% | [15] 117% | [16] 94.7%

CCCCCCCn1cc2c(N[C@H](C)c3ccccc3)ncnc2n1
inactive: [1] 99.5% | [2] 100% | [3] 103% | [4] 104% | [5] 100% | [6] 89.9% | [7] 103% | [17] 91.2% | [8] 102% | [9] 99.7% | [10] 102% | [11] 103% | [12] 117% | [13] 90.3% | [14] 104% | [15] 116% | [16] 100%

COc1ccc(NCc2cn(-c3ccc(C(=O)O)cc3)nc2-c2cc(C(F)(F)F)cc(C(F)(F)F)c2)cc1
inactive: [1] 112% | [2] 67.2% | [3] 109% | [4] 104% | [6] 108% | [7] 101% | [17] 81.5% | [8] 96.8% | [9] 76.6% | [10] 110% | [11] 101% | [12] 102% | [13] 90.9% | [14] 95.2% | [15] 104% | [16] 99.8%

CCc1nn2c(C)cc(C)nc2c1Cc1ccc(/C=C/CN2CCN(CCOCCOCCN3CCN(C/C=C/c4ccc(Cc5c(CC)nn6c(C)cc(C)nc56)cc4)CC3)CC2)cc1
active: [1] -30.9% | [2] -41.9% | [6] 4.6% | [7] -60.4% | [17] -39.4% | [9] -36.4% | [11] -78.3% | [12] -50.4% | [13] -85.8% | [14] -84.1% | [15] -61.9%
inactive: [3] 19.1% | [4] 28.2% | [18] 85.2% | [8] 23.2% | [10] 79.7% | [16] 35.2%

CCn1c(SCC(=O)Nc2cccc(C(=O)/C=C/c3cc(OC)c(OC)c(OC)c3)c2)nc2ccccc2c1=O
active: [1] 5.81% | [2] -7.09% | [14] -28.8%
inactive: [3] 34.3% | [4] 27.7% | [18] 102% | [6] 13% | [7] 14.3% | [17] 59.3% | [8] 14.1% | [9] 49.3% | [10] 52.8% | [12] 14.9% | [13] 19.9% | [15] 42.2% | [16] 44.6%

CCO/C=N/C1=C(C#N)C(c2ccc(F)cc2)c2sc3c(C)cccc3c2O1 (configuration not stated)
active: [7] -6.49% | [11] -31.2% | [14] 6.05% | [16] 8.6%
inactive: [1] 17.3% | [2] 12.8% | [3] 23.9% | [4] 25.6% | [18] 66.6% | [6] 18.7% | [17] 24.6% | [8] 12.1% | [9] 62.1% | [10] 20% | [12] 19.6% | [13] 14.6% | [15] 18.7%

CC1(C)[C@@H](O)CC[C@]2(C)[C@H]3CC[C@@H]4[C@H]5[C@H](C(=O)/C=C\c6ccncc6)CC[C@]5(O)CC[C@@]4(C)[C@]3(C)CC[C@@H]12
inactive: [2] 12.1% | [3] 40.3% | [4] 47.5% | [18] 113% | [6] 37.3% | [7] 34.6% | [17] 39.3% | [8] 25.5% | [9] 68.7% | [10] 68.2% | [11] 14.9% | [12] 26.5% | [13] 24.6% | [14] 14.9% | [15] 77.9% | [16] 39.2%
active: [1] 4.32%

CC(=O)O[C@@H]1C(=O)N(c2cnccn2)[C@H]1c1ccccc1[N+](=O)[O-]
inactive: [1] 11.5% | [2] 13.3% | [4] 26.8% | [18] 32.6% | [6] 13.6% | [17] 13.8% | [8] 26.7% | [9] 85.2% | [12] 20.1% | [13] 15.5% | [15] 31.5%
active: [3] -20.5% | [7] 2.08% | [10] -13.3% | [11] -38.7% | [14] -14.2% | [16] -2.26%

Cn1cc(-c2nc(N)nnc2-c2c[nH]c3ccccc23)c2cc(Br)ccc21
inactive: [1] 26.7% | [2] 12.9% | [3] 33% | [4] 55.1% | [18] 29.7% | [6] 30.5% | [7] 16.9% | [8] 20.2% | [9] 31.2% | [10] 32.9% | [12] 18.2% | [13] 18.1% | [14] 20.3% | [15] 57.6% | [16] 18.1%
active: [17] 2.13% | [11] -37.6%

C=CCn1c(SCC(=O)Nc2ccc(C(=O)/C=C/c3ccc(Br)cc3)cc2)nnc1-c1c[nH]c2ccccc12
active: [2] 3.64% | [14] -60.7%
inactive: [1] 70.3% | [3] 81.2% | [4] 99.4% | [18] 91.8% | [6] 76.4% | [7] 86.9% | [17] 89.9% | [8] 101% | [9] 60.7% | [10] 119% | [11] 94.7% | [12] 92.3% | [13] 22.8% | [15] 109% | [16] 89.3%

NC(N)=Nc1ccc(Oc2cccc(NC(N)=Nc3ccc(Cl)c(C(F)(F)F)c3)c2)cc1
inactive: [2] 41.4% | [3] 66.8% | [4] 48.1% | [18] 54.9% | [7] 30.8% | [17] 35.8% | [8] 95.4% | [9] 57.9% | [10] 43.8% | [11] 62.9% | [12] 57% | [13] 42% | [14] 44.9% | [15] 66.2% | [16] 26.2%
active: [1] 7.43% | [6] -10.5%

NC(N)=Nc1ccc(Oc2cccc(NC(N)=Nc3ccc(Br)c(C(F)(F)F)c3)c2)cc1
inactive: [2] 45.5% | [3] 65.5% | [4] 45.1% | [7] 23.5% | [17] 34% | [8] 96.8% | [9] 55.5% | [10] 45.9% | [11] 57.5% | [12] 53.4% | [13] 32.2% | [14] 42.9% | [16] 20.4%
active: [1] 4.94% | [6] -16.6%

COc1ccccc1NC1=C(Cl)C(=O)c2nc(C)ccc2C1=O
inactive: [4] 78.9% | [18] 88.3% | [17] 72.1% | [10] 83.5% | [15] 58.9% | [16] 69.4%
active: [1] -27.9% | [2] -30.4% | [3] 9.87% | [6] -83.5% | [7] -85.9% | [8] 7.08% | [9] -44.7% | [11] -86% | [12] -63.1% | [13] -60.4% | [14] -80.6%
